# Results: the supplement of paper PMC4466140
# B1: unnamed (peptide)
# chain: SPLGAPPPPPHKDHL
# B2: unnamed (peptide)
# chain: MSPLGAPPPPPHKDH
# Columns and labels:
# Experiment in all cases: SPOT peptide array binding signal intensity (averaged, normalized) (arbitrary units (background-subtracted, floor 0; scale differs between SH3 domains)); higher = stronger binding of the SH3 domain to the peptide
# AgAbp1 = target: AgAbp1
# Procedure, shortened: (§1)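 Detection of bound protein relied on anti-GST antibody, an HRP anti-mouse secondary and luminol, with imaging and quantification in Genespotter. The bound protein was GST-fused SH3 domains from four yeast species, incubated at 10 μg/ml overnight at 4°C in TBS-based blocking buffer on cellulose membranes carrying synthetic 15-mer peptides with cysteines replaced by serines. Binding signal is normalized, background-subtracted spot intensity averaged over replicates, in arbitrary units that differ between domains.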
# AgBbc1 = target: AgBbc1
# Procedure, shortened: as §1
# AgBem1-D1 = target: AgBem1-D1
# Procedure, shortened: as §1
# AgBzz1-D1 = target: AgBzz1-D1
# Procedure, shortened: as §1
# AgBzz1-D2 = target: AgBzz1-D2
# Procedure, shortened: as §1
# AgCyk3 = target: AgCyk3
# Procedure, shortened: as §1
# AgFus1 = target: AgFus1
# Procedure, shortened: as §1
# AgHof1 = target: AgHof1
# Procedure, shortened: as §1
# AgHse1 = target: AgHse1
# Procedure, shortened: as §1
# AgLsb1 = target: AgLsb1
# Procedure, shortened: as §1
# AgLsb4 = target: AgLsb4
# Procedure, shortened: as §1
# AgMyo5 = target: AgMyo5
# Procedure, shortened: as §1
# AgNbp2 = target: AgNbp2
# Procedure, shortened: as §1
# AgRvs167 = target: AgRvs167
# Procedure, shortened: as §1
# AgSho1 = target: AgSho1
# Procedure, shortened: as §1
# AgSla1-D1-D2 = target: AgSla1-D1-D2
# Procedure, shortened: as §1
# AgSla1-D3 = target: AgSla1-D3
# Procedure, shortened: as §1
# CaAbp1-D1 = target: CaAbp1-D1
# Procedure, shortened: as §1
# CaAbp1-D2 = target: CaAbp1-D2
# Procedure, shortened: as §1
# CaBbc1 = target: CaBbc1
# Procedure, shortened: as §1
# CaBem1-D1 = target: CaBem1-D1
# Procedure, shortened: as §1
# CaBzz1-D1 = target: CaBzz1-D1
# Procedure, shortened: as §1
# CaBzz1-D2 = target: CaBzz1-D2
# Procedure, shortened: as §1
# CaCyk3 = target: CaCyk3
# Procedure, shortened: as §1
# CaFus1 = target: CaFus1
# Procedure, shortened: as §1
# CaHof1 = target: CaHof1
# Procedure, shortened: as §1
# CaHse1 = target: CaHse1
# Procedure, shortened: as §1
# CaLsb1 = target: CaLsb1
# Procedure, shortened: as §1
# CaLsb4 = target: CaLsb4
# Procedure, shortened: as §1
# CaMyo5 = target: CaMyo5
# Procedure, shortened: as §1
# CaNbp2 = target: CaNbp2
# Procedure, shortened: as §1
# CaRvs167 = target: CaRvs167
# Procedure, shortened: as §1
# CaRvs167-3 = target: CaRvs167-3
# Procedure, shortened: as §1
# CaSho1 = target: CaSho1
# Procedure, shortened: as §1
# CaSla1-D1-D2 = target: CaSla1-D1-D2
# Procedure, shortened: as §1
# CaSla1-D3 = target: CaSla1-D3
# Procedure, shortened: as §1
# ScAbp1 = target: ScAbp1
# Procedure, shortened: as §1
# ScBbc1 = target: ScBbc1
# Procedure, shortened: as §1
# ScBem1-D1 = target: ScBem1-D1
# Procedure, shortened: as §1
# ScBzz1-D1 = target: ScBzz1-D1
# Procedure, shortened: as §1
# ScBzz1-D2 = target: ScBzz1-D2
# Procedure, shortened: as §1
# ScCyk3 = target: ScCyk3
# Procedure, shortened: as §1
# ScFus1 = target: ScFus1
# Procedure, shortened: as §1
# ScHof1 = target: ScHof1
# Procedure, shortened: as §1
# ScHse1 = target: ScHse1
# Procedure, shortened: as §1
# ScLsb1 = target: ScLsb1
# Procedure, shortened: as §1
# ScLsb2 = target: ScLsb2
# Procedure, shortened: as §1
# ScLsb3 = target: ScLsb3
# Procedure, shortened: as §1
# ScLsb4 = target: ScLsb4
# Procedure, shortened: as §1
# ScMyo3 = target: ScMyo3
# Procedure, shortened: as §1
# ScMyo5 = target: ScMyo5
# Procedure, shortened: as §1
# ScNbp2 = target: ScNbp2
# Procedure, shortened: as §1
# ScPex13 = target: ScPex13
# Procedure, shortened: as §1
# ScRvs167 = target: ScRvs167
# Procedure, shortened: as §1
# ScSho1 = target: ScSho1
# Procedure, shortened: as §1
# ScSla1-D1-D2 = target: ScSla1-D1-D2
# Procedure, shortened: as §1
# ScSla1-D3 = target: ScSla1-D3
# Procedure, shortened: as §1
# SpAbp1-D1 = target: SpAbp1-D1
# Procedure, shortened: as §1
# SpBbc1 = target: SpBbc1
# Procedure, shortened: as §1
# SpBzz1-D1 = target: SpBzz1-D1
# Procedure, shortened: as §1
# SpBzz1-D2 = target: SpBzz1-D2
# Procedure, shortened: as §1
# SpCyk3 = target: SpCyk3
# Procedure, shortened: as §1
# SpHof1 = target: SpHof1
# Procedure, shortened: as §1
# SpHof1-2 = target: SpHof1-2
# Procedure, shortened: as §1
# SpHof1-3 = target: SpHof1-3
# Procedure, shortened: as §1
# SpHse1 = target: SpHse1
# Procedure, shortened: as §1
# SpLsb1 = target: SpLsb1
# Procedure, shortened: as §1
# SpLsb4 = target: SpLsb4
# Procedure, shortened: as §1
# SpMyo1 = target: SpMyo1
# Procedure, shortened: as §1
# SpNbp2 = target: SpNbp2
# Procedure, shortened: as §1
# SpPex13 = target: SpPex13
# Procedure, shortened: as §1
# SpRvs167 = target: SpRvs167
# Procedure, shortened: as §1
# SpSla1-D1-D2 = target: SpSla1-D1-D2
# Procedure, shortened: as §1
# SpSla1-D3 = target: SpSla1-D3
# Procedure, shortened: as §1
binder,measurement,setting,value
B1,SPOT peptide array binding signal intensity,AgAbp1,≤ 0
same,SPOT peptide array binding signal intensity,AgBbc1,≤ 0
same,SPOT peptide array binding signal intensity,AgBem1-D1,≤ 0
same,SPOT peptide array binding signal intensity,AgBzz1-D1,≤ 0
same,SPOT peptide array binding signal intensity,AgBzz1-D2,3
same,SPOT peptide array binding signal intensity,AgCyk3,1
same,SPOT peptide array binding signal intensity,AgFus1,≤ 0
same,SPOT peptide array binding signal intensity,AgHof1,≤ 0
same,SPOT peptide array binding signal intensity,AgHse1,≤ 0
same,SPOT peptide array binding signal intensity,AgLsb1,≤ 0
same,SPOT peptide array binding signal intensity,AgLsb4,≤ 0
same,SPOT peptide array binding signal intensity,AgMyo5,546
same,SPOT peptide array binding signal intensity,AgNbp2,≤ 0
same,SPOT peptide array binding signal intensity,AgRvs167,2.83
same,SPOT peptide array binding signal intensity,AgSho1,≤ 0
same,SPOT peptide array binding signal intensity,AgSla1-D1-D2,6
same,SPOT peptide array binding signal intensity,AgSla1-D3,≤ 0
same,SPOT peptide array binding signal intensity,CaAbp1-D1,≤ 0
same,SPOT peptide array binding signal intensity,CaAbp1-D2,≤ 0
same,SPOT peptide array binding signal intensity,CaBbc1,≤ 0
same,SPOT peptide array binding signal intensity,CaBem1-D1,≤ 0
same,SPOT peptide array binding signal intensity,CaBzz1-D1,8.5
same,SPOT peptide array binding signal intensity,CaBzz1-D2,≤ 0
same,SPOT peptide array binding signal intensity,CaCyk3,≤ 0
same,SPOT peptide array binding signal intensity,CaFus1,≤ 0
same,SPOT peptide array binding signal intensity,CaHof1,≤ 0
same,SPOT peptide array binding signal intensity,CaHse1,1
same,SPOT peptide array binding signal intensity,CaLsb1,≤ 0
same,SPOT peptide array binding signal intensity,CaLsb4,≤ 0
same,SPOT peptide array binding signal intensity,CaMyo5,13.5
same,SPOT peptide array binding signal intensity,CaNbp2,≤ 0
same,SPOT peptide array binding signal intensity,CaRvs167,3
same,SPOT peptide array binding signal intensity,CaRvs167-3,≤ 0
same,SPOT peptide array binding signal intensity,CaSho1,≤ 0
same,SPOT peptide array binding signal intensity,CaSla1-D1-D2,≤ 0
same,SPOT peptide array binding signal intensity,CaSla1-D3,≤ 0
same,SPOT peptide array binding signal intensity,ScAbp1,≤ 0
same,SPOT peptide array binding signal intensity,ScBbc1,≤ 0
same,SPOT peptide array binding signal intensity,ScBem1-D1,≤ 0
same,SPOT peptide array binding signal intensity,ScBzz1-D1,11
same,SPOT peptide array binding signal intensity,ScBzz1-D2,≤ 0
same,SPOT peptide array binding signal intensity,ScCyk3,≤ 0
same,SPOT peptide array binding signal intensity,ScFus1,≤ 0
same,SPOT peptide array binding signal intensity,ScHof1,1.5
same,SPOT peptide array binding signal intensity,ScHse1,≤ 0
same,SPOT peptide array binding signal intensity,ScLsb1,≤ 0
same,SPOT peptide array binding signal intensity,ScLsb2,≤ 0
same,SPOT peptide array binding signal intensity,ScLsb3,≤ 0
same,SPOT peptide array binding signal intensity,ScLsb4,≤ 0
same,SPOT peptide array binding signal intensity,ScMyo3,931
same,SPOT peptide array binding signal intensity,ScMyo5,670
same,SPOT peptide array binding signal intensity,ScNbp2,≤ 0
same,SPOT peptide array binding signal intensity,ScPex13,≤ 0
same,SPOT peptide array binding signal intensity,ScRvs167,1
same,SPOT peptide array binding signal intensity,ScSho1,≤ 0
same,SPOT peptide array binding signal intensity,ScSla1-D1-D2,≤ 0
same,SPOT peptide array binding signal intensity,ScSla1-D3,≤ 0
same,SPOT peptide array binding signal intensity,SpAbp1-D1,≤ 0
same,SPOT peptide array binding signal intensity,SpBbc1,≤ 0
same,SPOT peptide array binding signal intensity,SpBzz1-D1,176
B2,SPOT peptide array binding signal intensity,AgAbp1,≤ 0
same,SPOT peptide array binding signal intensity,AgBbc1,≤ 0
same,SPOT peptide array binding signal intensity,AgBem1-D1,≤ 0
same,SPOT peptide array binding signal intensity,AgBzz1-D1,6.5
same,SPOT peptide array binding signal intensity,AgBzz1-D2,9
same,SPOT peptide array binding signal intensity,AgCyk3,1
same,SPOT peptide array binding signal intensity,AgFus1,1.5
same,SPOT peptide array binding signal intensity,AgHof1,≤ 0
same,SPOT peptide array binding signal intensity,AgHse1,23
same,SPOT peptide array binding signal intensity,AgLsb1,≤ 0
same,SPOT peptide array binding signal intensity,AgLsb4,≤ 0
same,SPOT peptide array binding signal intensity,AgMyo5,449
same,SPOT peptide array binding signal intensity,AgNbp2,5
same,SPOT peptide array binding signal intensity,AgRvs167,1
same,SPOT peptide array binding signal intensity,AgSho1,4
same,SPOT peptide array binding signal intensity,AgSla1-D1-D2,2
same,SPOT peptide array binding signal intensity,AgSla1-D3,≤ 0
same,SPOT peptide array binding signal intensity,CaAbp1-D1,≤ 0
same,SPOT peptide array binding signal intensity,CaAbp1-D2,≤ 0
same,SPOT peptide array binding signal intensity,CaBbc1,0.5
same,SPOT peptide array binding signal intensity,CaBem1-D1,≤ 0
same,SPOT peptide array binding signal intensity,CaBzz1-D1,10
same,SPOT peptide array binding signal intensity,CaBzz1-D2,3.25
same,SPOT peptide array binding signal intensity,CaCyk3,≤ 0
same,SPOT peptide array binding signal intensity,CaFus1,42
same,SPOT peptide array binding signal intensity,CaHof1,0.75
same,SPOT peptide array binding signal intensity,CaHse1,5.75
same,SPOT peptide array binding signal intensity,CaLsb1,0.75
same,SPOT peptide array binding signal intensity,CaLsb4,≤ 0
same,SPOT peptide array binding signal intensity,CaMyo5,46.5
same,SPOT peptide array binding signal intensity,CaNbp2,≤ 0
same,SPOT peptide array binding signal intensity,CaRvs167,0.833
same,SPOT peptide array binding signal intensity,CaRvs167-3,≤ 0
same,SPOT peptide array binding signal intensity,CaSho1,≤ 0
same,SPOT peptide array binding signal intensity,CaSla1-D1-D2,≤ 0
same,SPOT peptide array binding signal intensity,CaSla1-D3,≤ 0
same,SPOT peptide array binding signal intensity,ScAbp1,≤ 0
same,SPOT peptide array binding signal intensity,ScBbc1,≤ 0
same,SPOT peptide array binding signal intensity,ScBem1-D1,≤ 0
same,SPOT peptide array binding signal intensity,ScBzz1-D1,1.5
same,SPOT peptide array binding signal intensity,ScBzz1-D2,1
same,SPOT peptide array binding signal intensity,ScCyk3,≤ 0
same,SPOT peptide array binding signal intensity,ScFus1,≤ 0
same,SPOT peptide array binding signal intensity,ScHof1,≤ 0
same,SPOT peptide array binding signal intensity,ScHse1,≤ 0
same,SPOT peptide array binding signal intensity,ScLsb1,≤ 0
same,SPOT peptide array binding signal intensity,ScLsb2,≤ 0
same,SPOT peptide array binding signal intensity,ScLsb3,≤ 0
same,SPOT peptide array binding signal intensity,ScLsb4,≤ 0
same,SPOT peptide array binding signal intensity,ScMyo3,700
same,SPOT peptide array binding signal intensity,ScMyo5,751
same,SPOT peptide array binding signal intensity,ScNbp2,≤ 0
same,SPOT peptide array binding signal intensity,ScPex13,≤ 0
same,SPOT peptide array binding signal intensity,ScRvs167,2
same,SPOT peptide array binding signal intensity,ScSho1,≤ 0
same,SPOT peptide array binding signal intensity,ScSla1-D1-D2,≤ 0
same,SPOT peptide array binding signal intensity,ScSla1-D3,≤ 0
same,SPOT peptide array binding signal intensity,SpAbp1-D1,≤ 0
same,SPOT peptide array binding signal intensity,SpBbc1,≤ 0
same,SPOT peptide array binding signal intensity,SpBzz1-D1,324
same,SPOT peptide array binding signal intensity,SpBzz1-D2,≤ 0
same,SPOT peptide array binding signal intensity,SpCyk3,≤ 0
same,SPOT peptide array binding signal intensity,SpHof1,1
same,SPOT peptide array binding signal intensity,SpHof1-2,≤ 0
same,SPOT peptide array binding signal intensity,SpHof1-3,0.5
same,SPOT peptide array binding signal intensity,SpHse1,≤ 0
same,SPOT peptide array binding signal intensity,SpLsb1,≤ 0
same,SPOT peptide array binding signal intensity,SpLsb4,≤ 0
same,SPOT peptide array binding signal intensity,SpMyo1,1060
same,SPOT peptide array binding signal intensity,SpNbp2,≤ 0
same,SPOT peptide array binding signal intensity,SpPex13,≤ 0
same,SPOT peptide array binding signal intensity,SpRvs167,12.7
same,SPOT peptide array binding signal intensity,SpSla1-D1-D2,≤ 0
same,SPOT peptide array binding signal intensity,SpSla1-D3,≤ 0
